FadD28 FP inh = inhibitors of FadD28 bisubstrate probe binding, primary screen, biochemical, fluorescence polarization, single point | inhibition, % at 12.5 µM | 360,000 tested, 0.22% active; in the data active means inhibition above about 8.5%, passing the limit was not always enough
Mtb UGM inh = M. tuberculosis UGM enzyme inhibitors, primary screen, biochemical, fluorescence polarization, single point; UDP-galactopyranose mutase (Mycobacterium tuberculosis (strain ATCC 25618 / H37Rv)), …; purified UGM, fluorescence polarization probe displacement; inhibition, % at 10 µM; 320,000 tested, 0.06% active; AID 504406, 2011; in the data active means inhibition above about 10%, passing the limit was not always enough
Rv3671c protease = Rv3671c serine protease inhibitors, primary screen, biochemical, fluorescence polarization, M. tuberculosis H37Rv; P9WHR9; inhibition, % at 5.96 µM; 320,000 tested, 0.048% active; AID 2606, 2010; in the data active means inhibition above about 38%;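 further: extracellular domain of Rv3671c used as enzyme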
BioA inh = M. tuberculosis BioA enzyme inhibitors, primary screen, biochemical, plate reader, single point, HTS; 7,8-diaminopelargonic acid synthase BioA (Mycobacterium tuberculosis); purified M. tuberculosis BioA enzyme; inhibition, % at 9.99 µM; 360,000 tested, 0.096% active; AID 602481, 2012; in the data active means inhibition above about 40%
RecA splice inh = Mtb RecA intein splicing inhibitors, primary screen, biochemical, fluorescence, HTS | Protein RecA (Mycobacterium tuberculosis (strain ATCC 25618 / H37Rv)), P9WHJ3 | cell-free RecA intein splicing | inhibition, % (concentration not given with the values) | 290,000 tested, 0.75% active; in the data active means inhibition above about 30%
TcdB inh = TcdB glycohydrolase inhibitors, primary screen, biochemical, single point, plate reader | Toxin B (Clostridioides difficile), P18177 | TcdB glycohydrolase enzymatic assay | inhibition, % at 9.99 µM | 350,000 tested, 0.24% active | AID 652162, 2013; in the data active means inhibition above about 10%
Of the large screens only hits and unclear results are named; the others gave an inactive call. An excerpt weighted towards active compounds, which were near 0.97% of everything screened.

O=C1CC(=O)N(c2cccc(C(F)(F)F)c2)C(=O)N1	none
O=c1oc(-c2ccc(O)c(O)c2)cc2cc(O)cc(O)c12	FadD28 FP inh 12 (no result: Mtb UGM inh, RecA splice inh)
COc1ccc(S(=O)(=O)Nc2cccc3ccc(O)cc23)cc1	none
ON=C1c2ccccc2-c2ccc(O)cc21	TcdB inh 15 (no result: Mtb UGM inh, Rv3671c protease, BioA inh, RecA splice inh)
O=C1c2ccccc2-c2nnc(-c3ccc(O)cc3)cc21	RecA splice inh 49 (no result: BioA inh)
COCC(=O)N1CC[C@@H]2[C@H]1c1cc(-c3cccc(F)c3)ccc1N(C)[C@@H]2CO	none (no result: FadD28 FP inh, Mtb UGM inh, Rv3671c protease, BioA inh, RecA splice inh)
COCC(=O)N1CC[C@@H]2[C@@H](CO)N(C)c3ccc(-c4ccccc4)cc3[C@@H]21	TcdB inh 13 (no result: FadD28 FP inh, Mtb UGM inh, Rv3671c protease, BioA inh, RecA splice inh)
COc1ccc(OC)c(/C=C2\Oc3cc(OCC(=O)N4CCC[C@H]4C(=O)O)ccc3C2=O)c1	Mtb UGM inh 12 (no result: TcdB inh)
O=C(C[C@@H]1C=C[C@H](NC(=O)Nc2cc(F)ccc2F)[C@@H](CO)O1)NCc1ccccn1	none (no result: FadD28 FP inh, Mtb UGM inh, Rv3671c protease, RecA splice inh)
COc1ccc(CN(C)C[C@H]2OCCCC[C@H](C)Oc3ccc(NS(=O)(=O)c4cccs4)cc3C(=O)N([C@H](C)CO)C[C@H]2C)cc1	none (no result: FadD28 FP inh, Mtb UGM inh, Rv3671c protease, RecA splice inh)
Cc1cc(=O)cc(C)n1-c1ccc(O)cc1	none (no result: BioA inh)
CCN(CC)c1ccc2c(-c3ccc(S(=O)(=O)O)cc3S(=O)(=O)[O-])c3ccc(=[N+](CC)CC)cc-3oc2c1	FadD28 FP inh 135, Mtb UGM inh 93, Rv3671c protease active
COc1cccc(-c2ccc([C@@H]3[C@@H](CO)N4C(=O)CN(C(=O)CN5CCOCC5)C[C@H]34)cc2)c1	none (no result: FadD28 FP inh, Mtb UGM inh, Rv3671c protease, BioA inh, RecA splice inh)
Nc1ccc2c(c1)C(=O)c1ccccc1-2	none
Oc1ccc(/C(Cc2ccc3ccccc3n2)=N\Nc2ccccc2)c(O)c1	RecA splice inh 47 (no result: BioA inh)
Cc1c(C)n(C)c2ccc(C(=O)NCCCN3CCN(C)CC3)cc12	none
CCNC(=O)Nc1ccc2c(c1)C(=O)N(C)[C@H]1CC[C@@H](CC(=O)NCCOC)O[C@@H]1CO2	none (no result: FadD28 FP inh, Mtb UGM inh, Rv3671c protease, RecA splice inh, TcdB inh)
O=C1c2oc3ccccc3c(=O)c2C(c2cccs2)N1CCCN1CCOCC1 (stereo unspecified)	none (no result: TcdB inh)
CCc1ccc(Nc2n[n+](-c3ccccc3)c(-c3ccc(OC)c(Br)c3)s2)cc1	TcdB inh 11
CCC(=O)N1CC[C@@H]2[C@H]1c1cc(-c3ccc(OC)cc3)ccc1N(C)[C@H]2CO	TcdB inh 11 (no result: FadD28 FP inh, Mtb UGM inh, Rv3671c protease, BioA inh, RecA splice inh)
COc1ccc2c3c(n(C)c2c1)[C@@H](CO)N(C(=O)c1ccncc1)CC31CCN(S(C)(=O)=O)CC1	none (no result: FadD28 FP inh, Mtb UGM inh, Rv3671c protease, BioA inh, RecA splice inh)
COc1ccc(-c2ccc3c(c2)[C@H]2[C@H](CCN2C(=O)Cc2cccnc2)[C@@H](CO)N3C)cc1	TcdB inh 11 (no result: FadD28 FP inh, Mtb UGM inh, Rv3671c protease, RecA splice inh)
N#Cc1c(SCC(=O)Nc2nc3ccccc3s2)sc2c(O)cc(=O)[nH]c12	FadD28 FP inh 12.1 (no result: RecA splice inh)
Cc1nn(-c2ccccc2)c(Cl)c1C(=O)NCC1CCCO1 (stereo unspecified)	Mtb UGM inh 14 (no result: RecA splice inh)
Cc1ccc(C)c(-c2ccc(=O)n(Cc3ccc(F)cc3Cl)n2)c1	none
O=C(c1ccc(F)cc1)N1CCCCN2[C@H](CO)[C@H](c3ccc(-c4ccc(F)cc4)cc3)[C@H]2C1	none (no result: FadD28 FP inh, Mtb UGM inh, Rv3671c protease, RecA splice inh)
COc1ccc(CNC(=O)C[C@H]2C[C@H]3c4cc(NS(C)(=O)=O)ccc4O[C@H]3[C@H](CO)O2)cc1	none (no result: FadD28 FP inh, Mtb UGM inh, Rv3671c protease, RecA splice inh)
Cc1c(C)n(C)c2ccc(C(=O)NCc3cccs3)cc12	FadD28 FP inh 12
CC(C(=O)Nc1ccc(C(=O)O)c(O)c1)N1C(=O)/C(=C\c2ccco2)SC1=S (stereo unspecified)	FadD28 FP inh 25.3 (no result: TcdB inh)
O=C(C[C@@H]1CC[C@H]2[C@@H](COC[C@H](O)CN2S(=O)(=O)c2cccc(Cl)c2)O1)Nc1ccccc1	none (no result: FadD28 FP inh, Mtb UGM inh, Rv3671c protease, RecA splice inh)
Cc1ccc(C)c(-c2ccc(=O)n(Cc3cccc(Br)c3)n2)c1	RecA splice inh 30
C=CCOc1cccc(CNc2ccc3[nH]c(=O)[nH]c3c2)c1	TcdB inh 24
Cc1ccc(NC(=O)N2CCc3ccccc32)cc1C	none (no result: BioA inh)
O=C(C[C@H]1C[C@@H]2c3cc(NC(=O)NC4CCCCC4)ccc3O[C@@H]2[C@H](CO)O1)NCc1ccccn1	none (no result: FadD28 FP inh, Mtb UGM inh, Rv3671c protease, RecA splice inh)
